# Data as given in PubChem BioAssay AID1159580 (chemical genetic matrix, 2015).
# Screen size: about 5,500 compounds; about 2,000 (36%) were called active. Not shown: some 18% with an inconclusive outcome. The list shows a part of the results. A number with no mark means an inactive call. Cut-off read from the data, not from the text of the source: active = normalized growth mostly below about 0.91 (no sharp cut-off); inconclusive = no clear call, values can overlap the other calls; inactive = mostly above about 0.92.
# Assay: chemical genetic growth profiling, strain panel (AID 1159580);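 note: tested at 20 µM; growth read once vehicle control cultures reached saturation at 30 °C; 1 = growth at the plate median or of vehicle wells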
# Settings: S. cerevisiae deletion strains, growth OD
# [1] = locus YMR307W, strain GAS1, stronger effect = lower value
structure (smiles),measurement,setting,value
Nc1nc2ccc(Cl)cc2c2nc(-c3ccco3)nn12,normalized growth,"locus YAL040C, strain CLN3, stronger effect = lower value",0.734 (active)
same,normalized growth,"locus YCL061C, strain MRC1 (second series), stronger effect = lower value",0.988
same,normalized growth,"locus YDR363W, strain ESC2, stronger effect = lower value",0.926
same,normalized growth,"locus YER002W, strain NOP16, stronger effect = lower value",0.74 (active)
same,normalized growth,[1],0.969
same,normalized growth,"locus YNL128W, strain TEP1, stronger effect = lower value",0.632 (active)
same,normalized growth,"locus YNL175C, strain NOP13, stronger effect = lower value",0.664 (active)
same,normalized growth,"locus YNL197C, strain WHI3, stronger effect = lower value",0.81 (active)
same,normalized growth,"locus YNL224C, strain SQS1, stronger effect = lower value",0.729 (active)
same,normalized growth,"locus YOR083W, strain WHI5 (second series), stronger effect = lower value",0.473 (active)
same,normalized growth,"locus YPL055C, strain LGE1, stronger effect = lower value",0.909
CC(=O)O[C@@](C)(CCC=C(C)C)C1CC=C(C)CC1 (stereo partly specified),normalized growth,"locus YAL013W, strain DEP1, stronger effect = lower value",1.02
same,normalized growth,"locus YAL021C, strain ccr4, stronger effect = lower value",1.01
same,normalized growth,"locus YAL026C, strain drs2, stronger effect = lower value",0.989
same,normalized growth,"locus YAL030W, strain snc1, stronger effect = lower value",0.987
same,normalized growth,"locus YBL061C, strain skt5, stronger effect = lower value",0.979
same,normalized growth,"locus YBR009C, strain hhf1, stronger effect = lower value",1.01
same,normalized growth,"locus YBR021W, strain FUR4, stronger effect = lower value",1.03
same,normalized growth,"locus YBR023C, strain chs3, stronger effect = lower value",0.986
same,normalized growth,"locus YBR171W, strain sec66, stronger effect = lower value",0.981
same,normalized growth,"locus YBR229C, strain ROT2, stronger effect = lower value",1.02
same,normalized growth,"locus YBR231C, strain swc5, stronger effect = lower value",0.996
same,normalized growth,"locus YBR279W, strain paf1, stronger effect = lower value",0.987
same,normalized growth,"locus YCL011C, strain gbp2, stronger effect = lower value",0.983
same,normalized growth,"locus YCL016C, strain dcc1, stronger effect = lower value",0.996
same,normalized growth,"locus YCL029C, strain bik1, stronger effect = lower value",0.992
same,normalized growth,"locus YCL069W, strain vba3, stronger effect = lower value",0.983
same,normalized growth,"locus YCR088W, strain abp1, stronger effect = lower value",0.983
same,normalized growth,"locus YDL005C, strain med2, stronger effect = lower value",0.978
same,normalized growth,"locus YDL035C, strain GPR1, stronger effect = lower value",1.01
same,normalized growth,"locus YDL040C, strain nat1, stronger effect = lower value",0.988
same,normalized growth,"locus YDL074C, strain BRE1, stronger effect = lower value",1.03
same,normalized growth,"locus YDL101C, strain DUN1, stronger effect = lower value",1.03
same,normalized growth,"locus YDL185W, strain tfp1, stronger effect = lower value",0.988
same,normalized growth,"locus YDL192W, strain arf1, stronger effect = lower value",1
same,normalized growth,"locus YDR001C, strain nth1, stronger effect = lower value",0.991
same,normalized growth,"locus YDR069C, strain doa4, stronger effect = lower value",0.966
same,normalized growth,"locus YDR101C, strain arx1, stronger effect = lower value",0.97
same,normalized growth,"locus YDR137W, strain rgp1, stronger effect = lower value",0.976
same,normalized growth,"locus YDR159W, strain sac3, stronger effect = lower value",0.982
same,normalized growth,"locus YDR162C, strain NBP2, stronger effect = lower value",1.05
same,normalized growth,"locus YDR195W, strain ref2",0.982
same,normalized growth,"locus YDR297W, strain sur2, stronger effect = lower value",0.974
same,normalized growth,"locus YDR318W, strain mcm21, stronger effect = lower value",0.997
same,normalized growth,"locus YDR334W, strain swr1, stronger effect = lower value",0.985
same,normalized growth,"locus YDR335W, strain msn5, stronger effect = lower value",0.986
same,normalized growth,"locus YDR388W, stronger effect = lower value",0.994
same,normalized growth,"locus YDR392W, strain spt3, stronger effect = lower value",0.973
same,normalized growth,"locus YDR502C, strain sam2, stronger effect = lower value",0.978
same,normalized growth,"locus YEL003W, strain gim4, stronger effect = lower value",0.993
same,normalized growth,"locus YEL037C, strain rad23, stronger effect = lower value",0.991
same,normalized growth,"locus YEL061C, strain CIN8 (second series), stronger effect = lower value",0.978
same,normalized growth,"locus YEL061C, strain CIN8, stronger effect = lower value",1.02
same,normalized growth,"locus YER015W, strain faa2, stronger effect = lower value",0.994
same,normalized growth,"locus YER016W, strain bim1, stronger effect = lower value",0.992
same,normalized growth,"locus YER110C, stronger effect = lower value",0.985
same,normalized growth,"locus YER111C, strain swi4, stronger effect = lower value",0.981
same,normalized growth,"locus YER155C, strain BEM2 (second series), stronger effect = lower value",1.01
same,normalized growth,"locus YER155C, strain BEM2, stronger effect = lower value",1.02
same,normalized growth,"locus YER167W, strain BCK2, stronger effect = lower value",1
same,normalized growth,"locus YFR010W, strain ubp6, stronger effect = lower value",0.973
same,normalized growth,"locus YGL078C, strain dbp3, stronger effect = lower value",0.995
same,normalized growth,"locus YGL086W, strain mad1, stronger effect = lower value",0.991
same,normalized growth,"locus YGL167C, strain pmr1, stronger effect = lower value",0.991
same,normalized growth,"locus YGL173C, strain kem1, stronger effect = lower value",0.984
same,normalized growth,"locus YGL227W, strain vid30, stronger effect = lower value",0.986
same,normalized growth,"locus YGL240W, strain doc1, stronger effect = lower value",0.992
same,normalized growth,"locus YGL248W, strain PDE1, stronger effect = lower value",1.05
same,normalized growth,"locus YGL253W, strain hxk2, stronger effect = lower value",0.987
same,normalized growth,"locus YGR078C, strain PAC10, stronger effect = lower value",1.05
same,normalized growth,"locus YGR135W, strain pre9, stronger effect = lower value",1.02
same,normalized growth,"locus YGR229C, strain SMI1, stronger effect = lower value",0.998
same,normalized growth,"locus YGR252W, strain gcn5, stronger effect = lower value",1.01
same,normalized growth,"locus YHR013C, strain ard1, stronger effect = lower value",1
same,normalized growth,"locus YHR027C, strain rpn1, stronger effect = lower value",0.983
same,normalized growth,"locus YHR030C, strain SLT2, stronger effect = lower value",1.02
same,normalized growth,"locus YHR079C, strain IRE1 (second series), stronger effect = lower value",0.985
same,normalized growth,"locus YHR094C, strain hxt1, stronger effect = lower value",1
same,normalized growth,"locus YHR129C, strain ARP1, stronger effect = lower value",1.02
same,normalized growth,"locus YHR142W, strain chs7, stronger effect = lower value",0.999
same,normalized growth,"locus YHR200W, strain rpn10, stronger effect = lower value",0.992
same,normalized growth,"locus YIL066C, strain RNR3, stronger effect = lower value",1.04
same,normalized growth,"locus YIL073C, strain SPO22, stronger effect = lower value",1
same,normalized growth,"locus YIL125W, strain kgd1, stronger effect = lower value",1
same,normalized growth,"locus YIR030C, strain dcg1, stronger effect = lower value",0.992
same,normalized growth,"locus YJL092W, strain hpr5, stronger effect = lower value",0.988
same,normalized growth,"locus YJL095W, strain BCK1 (second series), stronger effect = lower value",0.998
same,normalized growth,"locus YJL095W, strain BCK1, stronger effect = lower value",1.06
same,normalized growth,"locus YJL115W, strain asf1, stronger effect = lower value",0.989
same,normalized growth,"locus YJL129C, strain trk1, stronger effect = lower value",0.981
same,normalized growth,"locus YJL134W, strain LCB3, stronger effect = lower value",1.01
same,normalized growth,"locus YJL154C, strain vps35, stronger effect = lower value",0.984
same,normalized growth,"locus YJL164C, strain tpk1, stronger effect = lower value",0.994
same,normalized growth,"locus YJL166W, strain qcr8, stronger effect = lower value",0.983
same,normalized growth,"locus YJL168C, strain set2, stronger effect = lower value",0.999
same,normalized growth,"locus YJL187C, strain SWE1 (second series), stronger effect = lower value",1.04
same,normalized growth,"locus YJL187C, strain SWE1, stronger effect = lower value",0.991
same,normalized growth,"locus YJR043C, strain POL32, stronger effect = lower value",1.04
same,normalized growth,"locus YKL009W, strain mrt4, stronger effect = lower value",0.962
same,normalized growth,"locus YKL068W, stronger effect = lower value",0.997
same,normalized growth,"locus YKL085W, strain MDH1 (second series), stronger effect = lower value",0.994
same,normalized growth,"locus YKL085W, strain MDH1, stronger effect = lower value",0.994
same,normalized growth,"locus YKL160W, strain elf1, stronger effect = lower value",0.993
same,normalized growth,"locus YKL190W, strain CNB1, stronger effect = lower value",1.01
same,normalized growth,"locus YKR001C, strain vps1, stronger effect = lower value",0.987
same,normalized growth,"locus YKR026C, strain gcn3, stronger effect = lower value",0.99
same,normalized growth,"locus YKR091W, strain srl3, stronger effect = lower value",0.982
same,normalized growth,"locus YLL001W, strain dnm1, stronger effect = lower value",0.993
same,normalized growth,"locus YLL026W, stronger effect = lower value",0.985
same,normalized growth,"locus YLL041C, strain sdh2, stronger effect = lower value",1.01
same,normalized growth,"locus YLR027C, strain aat2, stronger effect = lower value",0.985
same,normalized growth,"locus YLR039C, strain RIC1, stronger effect = lower value",1.05
same,normalized growth,"locus YLR058C, strain SHM2, stronger effect = lower value",1.04
same,normalized growth,"locus YLR102C, strain apc9, stronger effect = lower value",0.986
same,normalized growth,"locus YLR221C, strain rsa3, stronger effect = lower value",0.972
same,normalized growth,"locus YLR258W, strain gsy2, stronger effect = lower value",1.01
same,normalized growth,"locus YLR262C, strain YPT6 (second series), stronger effect = lower value",0.959
same,normalized growth,"locus YLR262C, strain YPT6, stronger effect = lower value",1.04
same,normalized growth,"locus YLR268W, strain sec22, stronger effect = lower value",1
same,normalized growth,"locus YLR320W, strain mms22, stronger effect = lower value",0.975
same,normalized growth,"locus YLR330W, strain CHS5, stronger effect = lower value",1.03
same,normalized growth,"locus YLR342W, strain FKS1 (second series), stronger effect = lower value",1.09
same,normalized growth,"locus YLR342W, strain FKS1, stronger effect = lower value",0.974
same,normalized growth,"locus YLR357W, strain rsc2, stronger effect = lower value",0.951
same,normalized growth,"locus YLR370C, strain arc18, stronger effect = lower value",0.983
same,normalized growth,"locus YLR371W, strain rom2, stronger effect = lower value",0.997
same,normalized growth,"locus YLR384C, strain iki3, stronger effect = lower value",0.973
same,normalized growth,"locus YLR418C, strain cdc73, stronger effect = lower value",0.988
same,normalized growth,"locus YML016C, strain PPZ1, stronger effect = lower value",1.02
same,normalized growth,"locus YML032C, strain rad52, stronger effect = lower value",1.01
same,normalized growth,"locus YML120C, strain ndi1, stronger effect = lower value",0.985
same,normalized growth,"locus YML124C, strain tub3, stronger effect = lower value",0.992
same,normalized growth,"locus YMR058W, strain fet3, stronger effect = lower value",0.995
same,normalized growth,"locus YMR078C, strain ctf18, stronger effect = lower value",0.971
same,normalized growth,"locus YMR125W, strain sto1, stronger effect = lower value",0.983
same,normalized growth,"locus YMR129W, stronger effect = lower value",1
same,normalized growth,"locus YMR205C, strain PFK2, stronger effect = lower value",0.988
same,normalized growth,"locus YMR223W, strain ubp8, stronger effect = lower value",1.04
same,normalized growth,"locus YMR231W, strain pep5, stronger effect = lower value",0.994
same,normalized growth,"locus YMR263W, strain SAP30, stronger effect = lower value",1.04
same,normalized growth,[1],1.11
same,normalized growth,"locus YNL067W, strain RPL9B, stronger effect = lower value",1.04
same,normalized growth,"locus YNL071W, strain lat1, stronger effect = lower value",0.99
same,normalized growth,"locus YNL153C, strain GIM3, stronger effect = lower value",1.04
same,normalized growth,"locus YNL209W, strain ssb2, stronger effect = lower value",0.984
same,normalized growth,"locus YNL233W, strain BNI4, stronger effect = lower value",1.04
same,normalized growth,"locus YNL248C, strain rpa49, stronger effect = lower value",0.975
same,normalized growth,"locus YNL250W, strain rad50, stronger effect = lower value",1.01
same,normalized growth,"locus YNL271C, strain bni1, stronger effect = lower value",0.998
same,normalized growth,"locus YNL298W, strain CLA4, stronger effect = lower value",0.996
same,normalized growth,"locus YNL307C, strain MCK1, stronger effect = lower value",0.996
same,normalized growth,"locus YNL322C, strain KRE1 (second series), stronger effect = lower value",0.99
same,normalized growth,"locus YNR049C, strain mso1, stronger effect = lower value",1
same,normalized growth,"locus YNR052C, strain pop2, stronger effect = lower value",0.995
same,normalized growth,"locus YOL006C, strain TOP1, stronger effect = lower value",1.14
same,normalized growth,"locus YOL012C, strain htz1",0.898
same,normalized growth,"locus YOL147C, strain pex11, stronger effect = lower value",0.984
same,normalized growth,"locus YOR001W, strain rrp6, stronger effect = lower value",0.973
same,normalized growth,"locus YOR061W, strain CKA2, stronger effect = lower value",1.03
same,normalized growth,"locus YOR069W, strain VPS5, stronger effect = lower value",1.01
same,normalized growth,"locus YOR070C, strain gyp1, stronger effect = lower value",0.982
same,normalized growth,"locus YOR080W, strain dia2, stronger effect = lower value",0.991
same,normalized growth,"locus YOR083W, strain WHI5, stronger effect = lower value",0.999
same,normalized growth,"locus YOR106W, strain vam3, stronger effect = lower value",0.975
same,normalized growth,"locus YOR136W, strain idh2, stronger effect = lower value",0.988
same,normalized growth,"locus YOR144C, strain elg1, stronger effect = lower value",0.983
same,normalized growth,"locus YOR184W, strain ser1, stronger effect = lower value",0.962
same,normalized growth,"locus YOR265W, strain rbl2, stronger effect = lower value",1
same,normalized growth,"locus YOR270C, strain vph1, stronger effect = lower value",0.915
same,normalized growth,"locus YOR290C, strain snf2, stronger effect = lower value",0.989
same,normalized growth,"locus YOR316C, strain cot1, stronger effect = lower value",1.01
same,normalized growth,"locus YPL051W, strain arl3, stronger effect = lower value",1.01
same,normalized growth,"locus YPL078C, strain atp4, stronger effect = lower value",1.02
same,normalized growth,"locus YPL106C, strain sse1, stronger effect = lower value",1
same,normalized growth,"locus YPL240C, strain hsp82, stronger effect = lower value",0.974
same,normalized growth,"locus YPL241C, strain CIN2, stronger effect = lower value",1.01
same,normalized growth,"locus YPR119W, strain clb2, stronger effect = lower value",0.997
same,normalized growth,"locus YPR141C, strain kar3, stronger effect = lower value",0.997
same,normalized growth,"locus YPR163C, strain tif3, stronger effect = lower value",1
same,normalized growth,"locus YPR167C, strain met16, stronger effect = lower value",1
same,normalized growth,"strain wtn01, stronger effect = lower value",0.987
